Assay [1] concerns Tyrosine-protein kinase ABL1 (Homo sapiens), P00519 [T315I]. Conditions: at 1 µM.
The subject of assay [2] is Tyrosine-protein kinase ABL1 (Homo sapiens), P00519 [Y253F]. Conditions: at 0.1 µM.
Assay [3] has the same test system. Particulars: at 1 µM.
Assay [4] has as its target Tyrosine-protein kinase ABL1 (Homo sapiens) (UniProt P00519). Particulars: at 0.1 µM.
For assay [5] the target is unchanged. Conditions: at 1 µM.
The target in assay [6] is ALK tyrosine kinase receptor (Homo sapiens) (UniProt Q9UM73). Particulars: at 0.1 µM.
The target is the same in assay [7]. Particulars: at 1 µM.
Assay [8] has as its target Tyrosine-protein kinase ABL2 (Homo sapiens) (UniProt P42684). Particulars: at 0.1 µM.
For assay [9] the target is unchanged. Conditions: at 1 µM.
For assay [10], the target named is Tyrosine-protein kinase receptor UFO (Homo sapiens) (UniProt P30530). Conditions: at 0.1 µM.
Assay [11] shares this target. Particulars: at 1 µM.
The target in assay [12] is Tyrosine-protein kinase Blk (Homo sapiens) (UniProt P51451). Particulars: at 0.1 µM.
Assay [13] shares this target. Conditions: at 1 µM.
Assay [14] has as its target T1, Cytoplasmic tyrosine-protein kinase BMX (Homo sapiens) (UniProt P51813).
T1 sequence (whole entry): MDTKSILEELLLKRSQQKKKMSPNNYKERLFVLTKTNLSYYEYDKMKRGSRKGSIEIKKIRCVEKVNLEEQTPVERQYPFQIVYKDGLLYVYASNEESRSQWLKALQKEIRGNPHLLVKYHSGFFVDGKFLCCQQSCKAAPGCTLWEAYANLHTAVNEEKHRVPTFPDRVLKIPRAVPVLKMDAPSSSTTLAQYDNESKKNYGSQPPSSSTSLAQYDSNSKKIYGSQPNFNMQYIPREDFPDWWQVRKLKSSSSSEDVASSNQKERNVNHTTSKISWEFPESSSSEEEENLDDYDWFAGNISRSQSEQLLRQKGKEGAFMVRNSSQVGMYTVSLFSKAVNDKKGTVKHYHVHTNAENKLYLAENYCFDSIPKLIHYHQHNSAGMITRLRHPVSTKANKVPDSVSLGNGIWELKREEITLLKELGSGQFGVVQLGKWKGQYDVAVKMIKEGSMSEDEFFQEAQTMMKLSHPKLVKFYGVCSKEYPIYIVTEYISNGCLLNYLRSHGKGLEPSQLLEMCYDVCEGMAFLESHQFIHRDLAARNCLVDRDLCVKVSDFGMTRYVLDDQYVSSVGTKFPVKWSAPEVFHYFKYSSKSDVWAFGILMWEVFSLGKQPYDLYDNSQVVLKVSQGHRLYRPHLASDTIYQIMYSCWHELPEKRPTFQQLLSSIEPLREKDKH
Particulars: at 0.1 µM.

For assay [15], the target named is T1, Cytoplasmic tyrosine-protein kinase BMX (Homo sapiens). Conditions: at 1 µM.
Assay [16] addresses Protein-tyrosine kinase 6 (Homo sapiens) (UniProt Q13882). Conditions: at 0.1 µM.
Assay [17] shares this target. Particulars: at 1 µM.
Assay [18] deals with Tyrosine-protein kinase BTK (Homo sapiens) (UniProt Q06187). Particulars: at 0.1 µM.
For assay [19] the target is unchanged. Particulars: at 1 µM.
The target in assay [20] is Tyrosine-protein kinase CSK (Homo sapiens) (UniProt P41240). Particulars: at 0.1 µM.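 Also: value given is the averaged percent inhibition of CSK kinase activity, from the GSK PKIS kinase inhibitor set screening panel.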
Sequence of Tyrosine-protein kinase CSK (Homo sapiens) (P41240 2-450 limits assumed): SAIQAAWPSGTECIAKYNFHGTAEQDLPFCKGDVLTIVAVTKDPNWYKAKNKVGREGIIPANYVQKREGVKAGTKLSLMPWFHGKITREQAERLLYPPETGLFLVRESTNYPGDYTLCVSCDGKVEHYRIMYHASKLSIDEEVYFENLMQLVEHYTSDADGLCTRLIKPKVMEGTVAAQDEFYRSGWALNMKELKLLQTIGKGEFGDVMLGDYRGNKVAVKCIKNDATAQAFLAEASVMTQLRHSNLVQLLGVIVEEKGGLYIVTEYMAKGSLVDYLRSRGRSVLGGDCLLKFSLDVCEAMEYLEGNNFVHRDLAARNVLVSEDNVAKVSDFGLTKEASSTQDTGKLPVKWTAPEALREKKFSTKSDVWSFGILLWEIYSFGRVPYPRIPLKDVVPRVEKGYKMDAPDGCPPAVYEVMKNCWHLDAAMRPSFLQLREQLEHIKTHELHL

Sequence of Tyrosine-protein kinase Blk (Homo sapiens) (P51451 2-505 limits assumed): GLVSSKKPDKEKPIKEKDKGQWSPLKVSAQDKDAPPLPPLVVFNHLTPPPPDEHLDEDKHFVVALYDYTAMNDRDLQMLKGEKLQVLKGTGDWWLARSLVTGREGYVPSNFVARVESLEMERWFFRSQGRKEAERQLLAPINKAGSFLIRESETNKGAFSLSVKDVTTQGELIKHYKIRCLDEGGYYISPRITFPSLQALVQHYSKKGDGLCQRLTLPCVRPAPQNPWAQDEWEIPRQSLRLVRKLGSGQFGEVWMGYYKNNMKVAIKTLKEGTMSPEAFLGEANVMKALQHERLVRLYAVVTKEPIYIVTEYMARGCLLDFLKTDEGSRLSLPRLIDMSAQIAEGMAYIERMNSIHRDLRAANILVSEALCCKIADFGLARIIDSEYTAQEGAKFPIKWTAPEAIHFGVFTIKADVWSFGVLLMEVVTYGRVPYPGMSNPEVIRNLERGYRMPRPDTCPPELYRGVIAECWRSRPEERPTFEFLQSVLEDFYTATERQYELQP
Sequence of Tyrosine-protein kinase ABL2 (Homo sapiens) (P42684 whole entry): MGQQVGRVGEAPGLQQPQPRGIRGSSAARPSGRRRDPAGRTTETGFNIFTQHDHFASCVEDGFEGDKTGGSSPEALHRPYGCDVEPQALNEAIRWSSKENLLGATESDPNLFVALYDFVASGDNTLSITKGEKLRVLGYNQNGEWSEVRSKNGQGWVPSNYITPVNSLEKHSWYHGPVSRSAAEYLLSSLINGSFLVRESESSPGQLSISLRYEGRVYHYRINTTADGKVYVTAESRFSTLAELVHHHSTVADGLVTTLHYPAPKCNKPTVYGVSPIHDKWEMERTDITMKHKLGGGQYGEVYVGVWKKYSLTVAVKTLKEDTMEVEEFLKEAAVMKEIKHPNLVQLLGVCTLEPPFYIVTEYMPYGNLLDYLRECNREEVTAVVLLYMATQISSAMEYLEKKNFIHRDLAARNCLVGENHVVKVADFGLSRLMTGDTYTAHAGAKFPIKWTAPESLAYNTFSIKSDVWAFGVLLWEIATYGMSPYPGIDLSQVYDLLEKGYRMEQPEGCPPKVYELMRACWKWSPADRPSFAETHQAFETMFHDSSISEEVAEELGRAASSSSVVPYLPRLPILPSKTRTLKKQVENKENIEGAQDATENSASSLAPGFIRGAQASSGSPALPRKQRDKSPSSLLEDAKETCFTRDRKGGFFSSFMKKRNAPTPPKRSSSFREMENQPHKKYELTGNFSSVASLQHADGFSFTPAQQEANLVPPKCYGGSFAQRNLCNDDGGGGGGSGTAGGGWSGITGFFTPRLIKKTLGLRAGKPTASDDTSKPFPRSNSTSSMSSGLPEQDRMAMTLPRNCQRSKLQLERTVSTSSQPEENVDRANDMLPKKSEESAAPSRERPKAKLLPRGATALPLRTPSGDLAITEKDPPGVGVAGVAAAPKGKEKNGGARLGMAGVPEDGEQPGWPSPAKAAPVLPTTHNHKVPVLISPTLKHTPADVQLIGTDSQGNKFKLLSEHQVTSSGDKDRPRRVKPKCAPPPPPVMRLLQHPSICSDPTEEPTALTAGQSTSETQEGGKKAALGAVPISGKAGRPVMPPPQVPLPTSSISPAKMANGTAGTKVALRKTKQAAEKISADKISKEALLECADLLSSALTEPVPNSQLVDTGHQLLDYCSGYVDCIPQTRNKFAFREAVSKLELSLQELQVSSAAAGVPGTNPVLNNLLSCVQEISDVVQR
Sequence of ALK tyrosine kinase receptor (Homo sapiens) (Q9UM73 19-1620 limits assumed): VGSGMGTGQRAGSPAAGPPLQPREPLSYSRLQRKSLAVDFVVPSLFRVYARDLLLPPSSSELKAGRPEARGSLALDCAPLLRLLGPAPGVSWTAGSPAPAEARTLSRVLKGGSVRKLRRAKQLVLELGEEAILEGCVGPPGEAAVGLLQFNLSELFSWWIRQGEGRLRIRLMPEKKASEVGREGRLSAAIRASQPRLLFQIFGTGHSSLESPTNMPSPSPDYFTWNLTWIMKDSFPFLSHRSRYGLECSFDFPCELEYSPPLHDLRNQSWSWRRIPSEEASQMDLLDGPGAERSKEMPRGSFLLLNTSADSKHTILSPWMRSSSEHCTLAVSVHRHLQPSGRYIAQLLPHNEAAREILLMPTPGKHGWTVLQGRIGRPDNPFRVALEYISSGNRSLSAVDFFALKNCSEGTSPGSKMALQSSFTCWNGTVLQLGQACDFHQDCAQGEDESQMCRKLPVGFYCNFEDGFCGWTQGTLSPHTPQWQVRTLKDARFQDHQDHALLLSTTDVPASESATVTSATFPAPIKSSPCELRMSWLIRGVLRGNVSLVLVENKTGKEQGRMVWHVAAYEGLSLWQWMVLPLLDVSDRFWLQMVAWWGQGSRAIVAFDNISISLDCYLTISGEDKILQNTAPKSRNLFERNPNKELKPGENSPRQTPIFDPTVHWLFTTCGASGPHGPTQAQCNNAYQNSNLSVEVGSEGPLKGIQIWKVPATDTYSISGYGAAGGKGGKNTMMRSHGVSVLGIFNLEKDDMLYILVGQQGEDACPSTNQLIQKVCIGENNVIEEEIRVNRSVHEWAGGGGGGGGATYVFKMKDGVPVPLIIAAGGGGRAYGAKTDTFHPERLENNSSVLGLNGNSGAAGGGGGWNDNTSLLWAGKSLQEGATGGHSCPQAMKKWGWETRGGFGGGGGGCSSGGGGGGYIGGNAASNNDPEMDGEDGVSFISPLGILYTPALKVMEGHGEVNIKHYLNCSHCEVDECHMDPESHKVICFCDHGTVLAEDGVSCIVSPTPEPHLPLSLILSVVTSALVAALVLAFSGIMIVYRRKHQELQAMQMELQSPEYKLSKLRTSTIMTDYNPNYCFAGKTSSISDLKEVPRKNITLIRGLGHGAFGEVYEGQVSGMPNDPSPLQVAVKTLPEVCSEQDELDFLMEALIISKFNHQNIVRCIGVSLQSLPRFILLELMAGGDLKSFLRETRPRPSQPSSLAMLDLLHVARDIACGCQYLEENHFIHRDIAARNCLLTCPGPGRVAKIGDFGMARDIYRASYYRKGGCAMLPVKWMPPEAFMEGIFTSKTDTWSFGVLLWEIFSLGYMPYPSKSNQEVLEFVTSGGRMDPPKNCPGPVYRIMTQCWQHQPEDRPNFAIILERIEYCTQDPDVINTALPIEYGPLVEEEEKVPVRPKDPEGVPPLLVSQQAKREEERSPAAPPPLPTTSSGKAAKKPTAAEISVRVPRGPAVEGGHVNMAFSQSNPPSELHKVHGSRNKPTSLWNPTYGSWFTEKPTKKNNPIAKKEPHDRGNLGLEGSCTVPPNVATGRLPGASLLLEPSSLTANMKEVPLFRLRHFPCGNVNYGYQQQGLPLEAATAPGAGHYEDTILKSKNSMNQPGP
Sequence of Protein-tyrosine kinase 6 (Homo sapiens) (Q13882 whole entry, looked up): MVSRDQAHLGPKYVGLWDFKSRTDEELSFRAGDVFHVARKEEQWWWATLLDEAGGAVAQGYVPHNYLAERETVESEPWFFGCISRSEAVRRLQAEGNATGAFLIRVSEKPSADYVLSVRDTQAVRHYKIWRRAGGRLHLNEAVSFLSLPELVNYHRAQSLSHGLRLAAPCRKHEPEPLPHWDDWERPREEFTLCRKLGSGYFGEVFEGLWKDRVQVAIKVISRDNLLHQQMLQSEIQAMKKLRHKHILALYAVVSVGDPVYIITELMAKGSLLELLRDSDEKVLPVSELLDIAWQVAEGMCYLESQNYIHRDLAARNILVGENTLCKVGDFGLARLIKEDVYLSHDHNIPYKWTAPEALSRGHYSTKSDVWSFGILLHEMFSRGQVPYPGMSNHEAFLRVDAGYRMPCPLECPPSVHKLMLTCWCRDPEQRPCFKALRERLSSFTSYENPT
Sequence of Tyrosine-protein kinase receptor UFO (Homo sapiens) (P30530 whole entry): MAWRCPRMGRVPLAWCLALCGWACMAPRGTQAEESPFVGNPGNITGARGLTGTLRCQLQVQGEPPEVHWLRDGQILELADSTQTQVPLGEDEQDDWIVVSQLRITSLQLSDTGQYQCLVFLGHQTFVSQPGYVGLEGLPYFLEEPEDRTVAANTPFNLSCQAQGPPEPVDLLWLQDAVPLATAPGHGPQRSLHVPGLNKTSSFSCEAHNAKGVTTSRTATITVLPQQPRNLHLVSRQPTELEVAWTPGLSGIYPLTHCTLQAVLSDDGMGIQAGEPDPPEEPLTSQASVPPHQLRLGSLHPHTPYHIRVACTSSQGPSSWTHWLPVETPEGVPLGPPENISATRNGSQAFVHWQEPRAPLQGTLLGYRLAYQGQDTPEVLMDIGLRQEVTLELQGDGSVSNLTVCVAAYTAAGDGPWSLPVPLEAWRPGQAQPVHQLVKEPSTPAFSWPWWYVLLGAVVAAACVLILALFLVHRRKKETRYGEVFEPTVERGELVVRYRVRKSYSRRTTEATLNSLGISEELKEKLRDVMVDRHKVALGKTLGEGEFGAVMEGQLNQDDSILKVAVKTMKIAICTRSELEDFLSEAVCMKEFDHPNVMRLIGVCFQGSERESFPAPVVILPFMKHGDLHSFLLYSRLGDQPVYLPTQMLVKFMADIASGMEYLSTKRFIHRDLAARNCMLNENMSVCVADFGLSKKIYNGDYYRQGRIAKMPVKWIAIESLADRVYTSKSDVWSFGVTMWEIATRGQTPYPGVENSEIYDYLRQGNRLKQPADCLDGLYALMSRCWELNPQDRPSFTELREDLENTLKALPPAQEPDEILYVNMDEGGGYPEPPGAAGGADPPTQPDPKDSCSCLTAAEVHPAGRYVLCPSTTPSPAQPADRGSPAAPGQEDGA

As a reminder, the inhibition is the change of the read-out against control, counted positive when it falls. For `CCc1cccc(NC(=O)Nc2ccc(Oc3ccc4nc(NC(=O)OC)[nH]c4c3)cc2)c1`, the inhibition in assay [1] worked out at 51.3%; in assay [2], 18.3%; in assay [3], 26.6%; in [4] it was 7.41%; in assay [5] it was 23.8%; in assay [6] it was 1.34%. The inhibition in assay [7] amounted to 3.68%; in assay [8], 14.8%; in assay [9], 44.8%; in [10], 9.63%; in [11], 25.5%; in [12], 2.34%. Also, the inhibition was 0.6% in assay [13]; -1.67% in [14]; 1.67% in [15]; 1.3% in assay [16]; 1.76% in assay [17]; 1.67% in [18]. Further, the inhibition in [19] came to 1.57%; in assay [20], 4.01%.
In the case of `COc1ccccc1Nc1ncc(-c2ccccc2)o1`, the inhibition stood at 5.84% in [1]; 4.71% in assay [2]; 13.7% in assay [3]; 8.63% in assay [4]; 14.1% in [5]; 4.54% in assay [6]. The inhibition in [7] is 9.47%; in assay [8] it was 7.08%; in assay [9] it was 11.2%; in assay [10], -6.45%; in [11], -5.15%; in assay [12] it was 4.5%. Further, the inhibition in assay [13] is 5.8%; in [14] it was 4.01%; in assay [15] it was 6.53%; in [16], 2.03%; in [17], 6.6%; in assay [18], 0.53%. In addition, the values for the inhibition in [19] and in assay [20] were 3.39% and 2.72%, respectively.
For the molecule `Nc1ncnc2occ(-c3ccc(NC(=O)Nc4cccc(C(F)(F)F)c4)cc3)c12`, the inhibition was found to be 89.2% in assay [1]; 12.3% in assay [2]; 48.2% in [3]; 16.1% in assay [4]; 55.8% in [5]; 6.2% in assay [6]. Besides, the inhibition turned out to be 21.8% in [7]; 33.6% in [8]; 64.7% in [9]; 45.3% in [11]; 7.81% in assay [12]; 49.1% in assay [13]. The inhibition in [14] turned out to be 20.4%; in assay [15], 71.3%; in assay [16], 2.23%; in assay [17], 7.46%; in [18], 0.15%; in assay [19] it was 6.68%. Besides, the inhibition in assay [20] is 7.62%.
Turning to `CCn1c(-c2nonc2N)nc2cnc(Oc3cccc(NC(=O)c4ccc(OCCN5CCOCC5)cc4)c3)cc21`, the inhibition stood at 4.26% in [1]; 5.27% in assay [2]; 4.41% in assay [3]; 3.37% in [4]; 11.1% in assay [5]; 1.15% in [6]. For the same molecule, the inhibition in assay [7] is 3.72%; in assay [8], 4.56%; in assay [9], 7.99%; in [10], -6.28%; in [11] it was -2.93%; in [12], 2.22%. Besides, the inhibition in [13] was 2.41%; in assay [14], 0.58%; in [15], 2.53%; in assay [16], 0.94%; in [17], 4.32%; in assay [18] it was -1.45%. In addition, the figures for the inhibition in assay [19] and in assay [20] were -2.04% and 2.95%, respectively.
`Cc1ccc(NC(=O)c2ccnc(N3CCCC3)c2)cc1-c1ccc(C(=O)NCC2CC2)cc1`: the inhibition in [1] was 2.61%; in assay [2], 2.64%; in [3] it was 3.85%; in assay [4] it was -0.85%; in assay [5], 4.81%; in assay [6] it was 0.36%. In addition, the inhibition in assay [7] is 5.33%; in assay [8], -0.85%; in assay [9] it was 7.46%; in assay [10] it was -7.11%; in assay [11], 1.21%; in [12], -1.39%. Also, the inhibition is -0.22% in assay [13]; 2.83% in assay [14]; 4.79% in assay [15]; 4.19% in assay [16]; 3.04% in assay [17]; -3.6% in [18]. Also, the figures for the inhibition in [19] and in assay [20] were -2.42% and 2.53%, respectively.
With `c1cnn2ncc(-c3ccnc(Nc4ccc5c(c4)OCCO5)n3)c2c1`, the inhibition in assay [1] turned out to be 35.9%; in [2], 9.16%; in assay [3], 36%; in assay [4], 7.67%; in assay [5], 38.7%; in assay [6], 3.96%. The inhibition is 31.7% in [7]; 7.27% in [8]; 43.9% in [9]; -2.3% in [10]; 10.1% in [11]; 3.13% in assay [12]. The inhibition in [13] was 9.58%; in [14], 1.58%; in [15] it was 14.5%; in assay [16] it was 6.27%; in assay [17], 13.7%; in assay [18], 1.69%. The inhibition in assay [19] is 3.99%; in assay [20], 4.46%.
For `O=C1NC(=O)C(c2ccccc2Cl)=C1Nc1cccc(O)c1`, the inhibition in [1] came to 6.08%; in assay [2], 3.51%; in [3], 3.33%; in [4] it was 4.23%; in [5], 9.09%; in assay [6], 2.43%. Moreover, the inhibition in assay [7] was 4.74%; in [8], 4.43%; in assay [9], 1.33%; in assay [10], -5.88%; in assay [11], -1.28%; in assay [12], 1.66%. The inhibition in [13] amounted to 4.61%; in [14] it was 2.35%; in assay [15], 4.21%; in assay [16], 3.64%; in assay [17], 2.79%; in [18], 0.01%. For the same molecule, the inhibition in [19] is 1.37%; in assay [20] it was 1.31%.
Turning to `Fc1cccc(COc2ccc(Nc3ncnc4cc(-c5ccc[nH]5)sc34)cc2Cl)c1`, the inhibition in assay [1] is 5.41%; in assay [2], 3.92%; in [3], 8.02%; in [4], 0.53%; in [5], 10.7%; in assay [6] it was -2.31%. The inhibition in [7] was 2.96%; in assay [8], 3.02%; in [9], 9.41%; in [10], -2.49%; in assay [11] it was -0.12%; in assay [12], -2.62%. For the same molecule, the inhibition was 0.69% in assay [13]; 2.13% in assay [14]; 1.82% in assay [15]; 1.55% in assay [16]; 6.36% in assay [17]; -5.43% in assay [18]. In addition, the inhibition was -4.27% in assay [19] and 2.68% in assay [20].
In the case of `CS(=O)(=O)Nc1ccc(N/C=C2\C(=O)Nc3ccccc32)cc1`, the inhibition in [1] was 18.3%; in assay [2], -0.43%; in assay [3] it was 12%; in assay [4], -0.3%; in assay [5] it was 11%; in [6], -2.22%. Further, the inhibition in assay [7] amounted to 5.88%; in assay [8], 0.2%; in assay [9] it was 8.69%; in [10], 2.95%; in assay [11], 4.47%; in assay [12], 0.62%. Also, the inhibition was 18.2% in [13]; -1.58% in [14]; 0.63% in assay [15]; -4.62% in [16]; -2.23% in assay [17]; -1.06% in assay [18]. Also, the inhibition in [19] is -0.9%; in assay [20], -9.22%.
Consider `CCn1c(-c2nonc2N)nc2c(C#CC(C)(C)O)nc(CN3CCCC3)cc21`, for which the inhibition in [1] was 0.96%; in assay [2], 0.59%; in [3], -0.16%; in assay [4], 0.66%; in assay [5], 3.27%; in assay [6], -0.84%. Moreover, the inhibition in assay [7] was 0.01%; in [8], 2.08%; in [9] it was 5.65%; in [10], 1.88%; in assay [11] it was 1.53%; in [12] it was -0.49%. In addition, the inhibition in assay [13] is 0.66%; in assay [14], 2.82%; in assay [15], -1.55%; in assay [16] it was -2.67%; in [17], -1.74%; in assay [18] it was -1.44%. The inhibition in assay [19] was -1.15%; in assay [20], -0.07%.

The values are drawn from ChEMBL document CHEMBL1961873, “Compounds: GSK PKIS; Assays: Nanosyn kinase panel” (2012).
